# The supplement of paper PMC7156485
# ± gives the standard deviation of the averaged measurements.
# Experiments:
# Details in all cases: concentration: 10 µM; 24 h
# [1] = system: HCC1569; test: cell number relative to DMSO (% of DMSO); higher = more cells (less growth inhibition / toxicity)
# Method in brief: (§1)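 In 384-well plates holding 800 HCC1569 or TDF cells per well in RPMI with 10% FBS, compounds were tested at 10 µM for 24 h at 37 °C in triplicate. Fixation used 3.7% formaldehyde. Staining used a rabbit anti-H1.0 antibody with an AlexaFluor 647 secondary, plus DAPI. Each value, H1.0 nuclear intensity or cell number, is a median of replicates shown as percent of the plate control, and HCC1569 values were smoothed for positional effects.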
# [2] = system: TDF; test: as above
# Method in brief: as §1
# [3] = system: TDF; test: H1.0 immunofluorescence intensity relative to DMSO (% of DMSO); higher = stronger H1.0 induction, active = 120 or more
# Method in brief: as §1
# [4] = system: HCC1569; test: H1.0 immunofluorescence intensity relative to DMSO (% of DMSO); higher = stronger H1.0 induction, active = 140 or more
# Method in brief: as §1
# 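Throughout, for H1.0 immunofluorescence intensity relative to DMSO: TDF is a line of transformed human dermal fibroblasts of mesenchymal origin.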
# 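Throughout, for cell number relative to DMSO: TDF denotes transformed human dermal fibroblasts of mesenchymal origin.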
Structure (SMILES),cell number [1],cell number [2],H1.0 immunofluorescence intensity [3],H1.0 immunofluorescence intensity [4]
"CCCCCC(O)C=CC1C(O)CC(O)C1CC=CCCCC(=O)O (stereo unspecified) [9a,11b Prostaglandin F2]",106,99.4,94.2 (inactive),101 (inactive)
Cc1ccc(OCCSc2ncccn2)c(Br)c1 [2-{[2-(2-bromo-4-methylphenoxy)ethyl]sulfanyl}pyrimidine],100,105,94 (inactive),107 (inactive)
CCCCCCCOc1cc2c(cc1/C(C)=C/c1ccc(C(=O)O)cc1)C(C)(C)CCS2(=O)=O,96.9,101,88.9 (inactive),102 (inactive)
CCOC(=O)c1cnc2c(cnn2CC)c1NN=C(C)C [Etazolate],102,108,95.6 (inactive),103 (inactive)
COc1ccccc1N1CCN(CC(O)COc2cccc3ccccc23)CC1.Cl.Cl (stereo unspecified) [Naftopidil dihydrochloride],101,106,101 (inactive),101 (inactive)
Nc1ncnc2c1ncn2C1OC(CO)C(O)C1O (stereo unspecified) [Adenosine],107,109,92.7 (inactive),93.6 (inactive)
N#CC(=Cc1c[nH]c2ccccc12)C(=O)c1ccc(O)c(O)c1 [Tyrphostin AG 808],93.1,100,86.2 (inactive),122 (inactive)
COc1ccc(CN(CCN(C)C)c2ccccn2)cc1.O=C(O)C=CC(=O)O [Mepyramine maleate],106,94.8,92.3 (inactive),100 (inactive)
CC(C)NCC(O)COc1cccc2ccccc12 (stereo not drawn) [Propranolol S(-)],102,104,102 (inactive),101 (inactive)
CCCCCC(O)C=CC=CCC=CCCCC(=O)O (stereo unspecified),100,90.9,97 (inactive),97.1 (inactive)
CC1OC(OC2C(Oc3cc(O)c4c(=O)c(O)c(-c5ccc(O)cc5)oc4c3)OC(CO)C(O)C2O)C(O)C(O)C1O (stereo unspecified) [Kaempferol-7-neohesperidoside],98.8,99.4,95.8 (inactive),87.9 (inactive)
"C#CCN[C@H]1CCc2ccccc21 [N-[(1S)-2,3-dihydro-1H-inden-1-yl]-N-(2-propynyl)amine]",102,104,92.2 (inactive),98.1 (inactive)
"c1cc(-c2sc(-c3ccncc3)c(-c3ccncc3)c2-c2ccncc2)ccn1 [4-[3,4,5-tri(4-pyridinyl)-2-thienyl]pyridine]",98.5,95.1,98 (inactive),98.9 (inactive)
CCCCCC(O)C=CC=CCC=CC=CC(O)CCCC(=O)O (stereo unspecified),115,98.1,101 (inactive),86.5 (inactive)
COc1cccc2c1C1CN(CCCCn3c(=O)[nH]c4c(sc5ncc(-c6ccccc6)nc54)c3=O)CC1CO2.Cl (stereo unspecified) [Fiduxosin hydrochloride],88.8,103,102 (inactive),116 (inactive)
O=C(C=Cc1ccc(O)c(O)c1)c1ccc(O)cc1O [Butein],74.3,89.2,94.3 (inactive),133 (inactive)
CC(CS)C(=O)N1CCCC1C(=O)O (stereo unspecified) [Captopril],98.4 ± 2.9,93.4 ± 4.1,97.6 (inactive),96.7 (inactive)
CC(C(=O)O)c1ccc(-c2ccccc2)c(F)c1 (stereo unspecified) [Flurbiprofen],98.6,101,97.4 (inactive),101 (inactive)
O=C1NC(=O)C(=Cc2ccc3nccnc3c2)S1 [PI 3-Kg Inhibitor],103,110,87.2 (inactive),114 (inactive)
O=C([O-])CCC(NC(=O)c1ccccc1C(=O)[O-])C(=O)[O-].[Na+].[Na+].[Na+] [Phthalamoyl-L-glutamic acid trisodium],61.8,103,89.2 (inactive),170 (active)
CCOC(=O)c1c2c3c(cccc3[nH]c1=O)C(=O)c1ccccc1-2,99.7,108,94.2 (inactive),99.9 (inactive)
NC(=O)c1ccc2nc(-c3ccc(Oc4ccc(Cl)cc4)cc3)[nH]c2c1 [Chk2 Inhibitor II],97.4,100,91.4 (inactive),132 (inactive)
CC1COc2c(C3(N)CC3)c(F)cc3c(=O)c(C(=O)O)cn1c23 (stereo unspecified) [Pazufloxacin],104,110,94.1 (inactive),104 (inactive)
CC1CN(c2c(F)c(N)c3c(=O)c(C(=O)O)cn(C4CC4)c3c2F)CC(C)N1 (stereo unspecified) [Sparfloxacin],104,103,95.6 (inactive),106 (inactive)
CC(C)(C)c1ccc(C(O)CCCN2CCC(C(O)(c3ccccc3)c3ccccc3)CC2)cc1 (stereo unspecified) [Terfenadine],92.7 ± 3.6,97.9 ± 12,107 (inactive),126 (inactive)

Structure (SMILES),cell number [1],cell number [2],H1.0 immunofluorescence intensity [3],H1.0 immunofluorescence intensity [4]
O=C(O)CCCC=CCC1C(=O)CC(O)C1C=CC(O)CCc1ccccc1 (stereo unspecified) [17-Phenyl-trinor-prostaglanding E2],105,102,106 (inactive),97.5 (inactive)
Cc1ccccc1C(=O)c1ccc(Nc2ccc(Br)cc2N)cc1Cl,97.3,107,93 (inactive),117 (inactive)
N#Cc1c(-c2ccccc2)cc(-c2cc(Br)ccc2O)[nH]c1=O [PIM1 Kinase Inhibitor II],103,105,93.5 (inactive),114 (inactive)
CC(C)C(CO)Nc1nc(Nc2cc(N)cc(Cl)c2)c2ncn(C(C)C)c2n1 (stereo unspecified) [Aminopurvalanol A],65.5,83.4,97.4 (inactive),145 (active)
"Cl.Cl.Cl.NCCC1CCCC(CCN)N1 (stereo unspecified) [MDL 26,630 trihydrochloride]",104,105,93.7 (inactive),85.3 (inactive)
CCCCCCCCCCC(=O)O [Undecanoic acid],104,100,113 (inactive),103 (inactive)
OCc1c[nH]c2ccccc12 [Indole-3-carbinol],97.5,109,102 (inactive),110 (inactive)
CNCCC(Oc1ccc(C(F)(F)F)cc1)c1ccccc1.Cl (stereo unspecified) [Fluoxetine hydrochloride],93.1,85.7,108 (inactive),122 (inactive)
Nc1nc(SCc2ccc([N+](=O)[O-])cc2)c2ncn(C3OC(CO)C(O)C3O)c2n1 (stereo not drawn) [S-(4-Nitrobenzyl)-6-thioguanosine],101,98.2,94.5 (inactive),93.2 (inactive)
CNC1C(OC2OC(CO)C(N)C(O)C2O)OC2CC(N)C(OC3C(N)CC(N)C(O)C3O)OC2C1O (stereo unspecified) [Apramycin],106,96.3,98.5 (inactive),117 (inactive)
CC1(C)SC2C(NC(=O)C(N)c3ccccc3)C(=O)N2C1C(=O)O (stereo unspecified) [Ampicillin],103,109,90 (inactive),108 (inactive)
CCCCCCCCCCCCCCCCCC(=O)O [Octadecanoic acid],102,101,104 (inactive),95.3 (inactive)
"OC[C@H]1NC[C@@H](O)[C@@H]1O [1,4-Dideoxy-1,4-imino-D-arabinitol]",105,97.9,88.6 (inactive),90.4 (inactive)
CC(=O)Oc1ccc(C(c2ccc(OC(C)=O)cc2)c2ccccn2)cc1 [Bisacodyl],94.2,102,86.4 (inactive),125 (inactive)
FC(F)(F)c1ccccc1-n1ccnc1 [1-[2-(Trifluoromethyl)phenyl]imidazole],100,96,96.5 (inactive),108 (inactive)
N#CC(=Cc1ccc(O)c(O)c1)C(=O)NCCc1ccccc1 [Tyrphostin AG 698],84.3,91,87.8 (inactive),119 (inactive)
"CN1C2CCC1CC(NC(=O)c1nn(C)c3ccccc13)C2.O=C(O)C=CC(=O)O (stereo unspecified) [LY-278,584 maleate]",104,94.8,99.1 (inactive),93 (inactive)
Cc1ccc(C(=O)COC(=O)c2cccc(NC(=O)c3ccc([N+](=O)[O-])cc3[N+](=O)[O-])c2)cc1,76.5,67.7,110 (inactive),152 (active)
O=C(ON1C(=O)CCC1=O)N1CCN(C(c2ccc(Cl)cc2)c2ccc(Cl)cc2)CC1,77.8,82.1,112 (inactive),126 (inactive)
CCNC(=O)C1OC(n2cnc3c(NCc4ccccc4)ncnc32)C(O)C1O (stereo unspecified) [N6-Benzyl-5'-N-ethylcarboxamidoadenosine],77,57.3,103 (inactive),114 (inactive)
C=C(C)C1CCC2(CO)CCC3(C)C(CCC4C5(C)CCC(O)C(C)(C)C5CCC43C)C12 (stereo unspecified) [Betulin],107,99.2,98.9 (inactive),95.6 (inactive)
CCCCCCCCCCCCC(=O)O [Tridecanoic acid],105,92.9,107 (inactive),101 (inactive)
CC(C)c1ccc2c(c1)c(SC(C)(C)C)c(CC(C)(C)C(=O)[O-])n2Cc1ccc(Cl)cc1.[Na+],102,108,91.8 (inactive),91.2 (inactive)
CCC(=O)OC(OP(=O)(CCCCc1ccccc1)CC(=O)N1CC(C2CCCCC2)CC1C(=O)O)C(C)C (stereo unspecified) [Fosinopril],99.8,86,96 (inactive),101 (inactive)
